# Laboratory results reported in publication PMC7862700, “An all-to-all approach to the identification of sequence-specific readers for epigenetic DNA modifications on cytosine”.
# What was measured:
# Test in all cases: DAPPL (digital affinity profiling via proximity ligation, sequencing); 10 mM Tris-HCl pH 7.5, 50 mM NaCl, 1 mM DTT, 4% glycerol, room temperature, 30 min; GST-TFs on glutathione beads, 16-mer random dsDNA library, 0.1% formaldehyde crosslink after washing; high values mean tight binding
# [1] = target: T1, FLI1 (Homo sapiens, UniProt Q01543 1-452); details: protein: recombinant; tags: N-terminal GST; dsDNA, one strand shown
# T1 sequence: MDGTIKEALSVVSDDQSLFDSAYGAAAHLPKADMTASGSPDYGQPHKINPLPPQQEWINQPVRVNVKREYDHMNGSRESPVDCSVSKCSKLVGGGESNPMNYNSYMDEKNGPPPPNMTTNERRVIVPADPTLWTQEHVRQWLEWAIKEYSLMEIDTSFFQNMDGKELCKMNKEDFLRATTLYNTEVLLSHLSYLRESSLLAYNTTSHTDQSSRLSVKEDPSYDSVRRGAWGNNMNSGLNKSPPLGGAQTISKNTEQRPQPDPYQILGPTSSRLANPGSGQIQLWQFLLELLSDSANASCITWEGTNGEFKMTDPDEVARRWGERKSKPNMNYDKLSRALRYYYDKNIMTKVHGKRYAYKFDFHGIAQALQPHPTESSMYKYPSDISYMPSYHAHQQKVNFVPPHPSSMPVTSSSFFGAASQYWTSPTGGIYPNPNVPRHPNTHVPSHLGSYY
# In short: (§1)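 A tag-only sample was pooled with DNA-barcoded human transcription factors that had been expressed in yeast as GST fusions and captured on glutathione beads. The pools were incubated for 30 min at room temperature with 200 nmole of a random double-stranded 16-mer DNA library in Tris/NaCl/DTT/glycerol buffer, then washed, crosslinked with 0.1% formaldehyde, proximity-ligated (BsaI/T4 ligase, 1 h, 37 °C), PCR-amplified and sequenced on an Illumina NextSeq500. Binding signal is each hexamer's read frequency for a factor divided by its frequency for the tag-only sample.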
# [2] = target: T2, ELK1 (Homo sapiens, UniProt P19419 1-428); details: protein: recombinant; tags: N-terminal GST; dsDNA, one strand shown
# T2 sequence: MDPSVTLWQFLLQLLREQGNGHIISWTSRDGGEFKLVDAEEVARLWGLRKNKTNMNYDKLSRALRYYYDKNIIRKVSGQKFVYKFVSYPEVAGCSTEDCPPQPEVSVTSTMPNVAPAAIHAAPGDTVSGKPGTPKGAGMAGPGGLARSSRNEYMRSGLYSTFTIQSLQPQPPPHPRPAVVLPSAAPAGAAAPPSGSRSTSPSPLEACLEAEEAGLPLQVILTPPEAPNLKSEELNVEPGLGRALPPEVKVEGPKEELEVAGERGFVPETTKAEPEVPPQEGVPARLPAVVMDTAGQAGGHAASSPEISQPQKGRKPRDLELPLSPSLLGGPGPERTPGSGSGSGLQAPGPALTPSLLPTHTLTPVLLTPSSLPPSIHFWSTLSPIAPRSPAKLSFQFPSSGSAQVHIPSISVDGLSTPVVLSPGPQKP
# In short: as §1
# [3] = target: T3, GABPA (Homo sapiens, UniProt Q06546 1-454); details: protein: recombinant; tags: N-terminal GST; dsDNA, one strand shown
# T3 sequence: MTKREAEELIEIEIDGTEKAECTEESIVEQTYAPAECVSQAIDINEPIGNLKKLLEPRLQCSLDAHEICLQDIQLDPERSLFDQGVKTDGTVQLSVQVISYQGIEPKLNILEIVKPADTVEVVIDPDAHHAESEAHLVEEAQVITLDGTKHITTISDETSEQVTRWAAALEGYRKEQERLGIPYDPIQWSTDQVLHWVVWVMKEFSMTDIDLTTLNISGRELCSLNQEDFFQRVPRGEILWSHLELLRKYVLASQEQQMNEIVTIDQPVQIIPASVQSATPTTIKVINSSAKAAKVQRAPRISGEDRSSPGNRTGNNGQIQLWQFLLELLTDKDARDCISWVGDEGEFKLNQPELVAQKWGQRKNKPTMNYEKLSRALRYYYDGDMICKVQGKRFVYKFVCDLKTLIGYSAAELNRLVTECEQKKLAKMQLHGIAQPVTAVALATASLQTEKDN
# In short: as §1
# [4] = target: T4, ERG (Homo sapiens, UniProt P11308 1-479); details: protein: recombinant; tags: N-terminal GST; dsDNA, one strand shown
# T4 sequence: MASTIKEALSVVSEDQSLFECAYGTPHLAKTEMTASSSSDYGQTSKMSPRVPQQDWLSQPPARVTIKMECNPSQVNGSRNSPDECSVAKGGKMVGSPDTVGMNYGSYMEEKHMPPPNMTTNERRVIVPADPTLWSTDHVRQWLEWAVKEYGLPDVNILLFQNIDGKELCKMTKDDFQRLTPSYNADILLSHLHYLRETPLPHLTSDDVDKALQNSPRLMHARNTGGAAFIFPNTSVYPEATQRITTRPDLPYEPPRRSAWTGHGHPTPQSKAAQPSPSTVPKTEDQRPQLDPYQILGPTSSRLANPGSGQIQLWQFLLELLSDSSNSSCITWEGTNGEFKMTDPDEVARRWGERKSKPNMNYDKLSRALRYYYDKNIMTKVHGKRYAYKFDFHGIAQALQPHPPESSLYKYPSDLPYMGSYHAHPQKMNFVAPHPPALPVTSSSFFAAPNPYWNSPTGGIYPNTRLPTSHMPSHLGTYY
# In short: as §1
# [5] = target: ELF1 (Homo sapiens, UniProt P32519 1-619); details: protein: recombinant; tags: N-terminal GST; dsDNA, one strand shown
# In short: as §1
# [6] = target: T5, EHF (Homo sapiens, UniProt Q9NZC4 1-300); details: protein: recombinant; tags: N-terminal GST; dsDNA, one strand shown
# T5 sequence: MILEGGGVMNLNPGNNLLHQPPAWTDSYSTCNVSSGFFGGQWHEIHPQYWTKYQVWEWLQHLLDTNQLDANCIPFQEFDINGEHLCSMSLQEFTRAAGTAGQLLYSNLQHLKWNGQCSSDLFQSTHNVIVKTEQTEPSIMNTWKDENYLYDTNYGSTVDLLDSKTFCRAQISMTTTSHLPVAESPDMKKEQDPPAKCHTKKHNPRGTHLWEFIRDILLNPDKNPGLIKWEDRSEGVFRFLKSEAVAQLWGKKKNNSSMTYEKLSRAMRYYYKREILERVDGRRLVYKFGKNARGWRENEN
# In short: as §1
# [7] = target: SPI1 (Homo sapiens, UniProt P17947 1-270); details: protein: recombinant; tags: N-terminal GST; dsDNA, one strand shown
# In short: as §1
# [8] = target: SPIB (Homo sapiens, UniProt Q01892 1-262); details: protein: recombinant; tags: N-terminal GST; dsDNA, one strand shown
# In short: as §1
# [9] = target: T6, ELK3 (Homo sapiens, UniProt P41970 1-407); details: protein: recombinant; tags: N-terminal GST; dsDNA, one strand shown
# T6 sequence: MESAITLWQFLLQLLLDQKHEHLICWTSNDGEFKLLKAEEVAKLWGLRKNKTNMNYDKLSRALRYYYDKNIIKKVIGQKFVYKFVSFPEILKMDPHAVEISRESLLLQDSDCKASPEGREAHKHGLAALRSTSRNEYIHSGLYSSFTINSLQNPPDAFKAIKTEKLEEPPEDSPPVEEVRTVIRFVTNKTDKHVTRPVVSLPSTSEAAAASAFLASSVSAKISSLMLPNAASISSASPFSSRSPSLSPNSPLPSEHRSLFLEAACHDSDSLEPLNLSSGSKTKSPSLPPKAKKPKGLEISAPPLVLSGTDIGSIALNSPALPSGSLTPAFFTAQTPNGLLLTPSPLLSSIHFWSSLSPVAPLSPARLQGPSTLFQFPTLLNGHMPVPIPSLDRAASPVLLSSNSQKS
# In short: as §1
# [10] = target: T7, FEV (Homo sapiens, UniProt Q99581 1-238); details: protein: recombinant; tags: N-terminal GST; dsDNA, one strand shown
# T7 sequence: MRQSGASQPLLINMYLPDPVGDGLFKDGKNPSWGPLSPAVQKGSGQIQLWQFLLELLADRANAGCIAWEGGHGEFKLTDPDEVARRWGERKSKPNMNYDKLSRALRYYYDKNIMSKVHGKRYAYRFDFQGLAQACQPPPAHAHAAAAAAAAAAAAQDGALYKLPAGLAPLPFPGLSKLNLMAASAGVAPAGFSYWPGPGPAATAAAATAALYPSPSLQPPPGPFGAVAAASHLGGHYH
# In short: as §1
# [11] = target: ETV5 (Homo sapiens, UniProt P41161 1-510); details: protein: recombinant; tags: N-terminal GST; dsDNA, one strand shown
# In short: as §1
# [12] = target: HSF1 (Homo sapiens, UniProt Q00613 1-529); details: protein: recombinant; tags: N-terminal GST; chain copies: 3; dsDNA, one strand shown
# In short: as §1
# [13] = target: T8, SPIC (Homo sapiens, UniProt Q8N5J4 1-248); details: protein: recombinant; tags: N-terminal GST; dsDNA, one strand shown
# T8 sequence: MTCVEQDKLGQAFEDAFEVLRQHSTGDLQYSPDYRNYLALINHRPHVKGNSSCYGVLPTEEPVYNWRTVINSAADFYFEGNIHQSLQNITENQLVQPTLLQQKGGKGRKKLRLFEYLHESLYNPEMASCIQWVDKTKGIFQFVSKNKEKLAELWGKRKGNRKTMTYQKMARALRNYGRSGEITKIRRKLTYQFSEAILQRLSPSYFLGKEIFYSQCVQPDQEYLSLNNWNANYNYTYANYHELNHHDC
# In short: as §1
# [14] = target: ELF4 (Homo sapiens, UniProt Q99607 1-663); details: protein: recombinant; tags: N-terminal GST; dsDNA, one strand shown
# In short: as §1
# [15] = target: T9, ELK4 (Homo sapiens, UniProt P28324-2 1-405); details: protein: recombinant; tags: N-terminal GST; dsDNA, one strand shown
# T9 sequence: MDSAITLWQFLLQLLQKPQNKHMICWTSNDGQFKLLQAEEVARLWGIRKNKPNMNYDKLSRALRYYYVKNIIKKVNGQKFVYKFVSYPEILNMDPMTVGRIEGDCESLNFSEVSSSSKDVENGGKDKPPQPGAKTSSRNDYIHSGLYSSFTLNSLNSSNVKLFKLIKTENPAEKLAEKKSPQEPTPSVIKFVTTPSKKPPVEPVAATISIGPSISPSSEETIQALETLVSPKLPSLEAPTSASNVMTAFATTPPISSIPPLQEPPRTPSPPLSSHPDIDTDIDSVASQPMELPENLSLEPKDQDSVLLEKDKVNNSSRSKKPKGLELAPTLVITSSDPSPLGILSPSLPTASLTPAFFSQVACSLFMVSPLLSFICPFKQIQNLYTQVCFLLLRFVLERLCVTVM
# In short: as §1
# [16] = target: T10, ETV2 (Homo sapiens, UniProt O00321 1-342); details: protein: recombinant; tags: N-terminal GST; dsDNA, one strand shown
# T10 sequence: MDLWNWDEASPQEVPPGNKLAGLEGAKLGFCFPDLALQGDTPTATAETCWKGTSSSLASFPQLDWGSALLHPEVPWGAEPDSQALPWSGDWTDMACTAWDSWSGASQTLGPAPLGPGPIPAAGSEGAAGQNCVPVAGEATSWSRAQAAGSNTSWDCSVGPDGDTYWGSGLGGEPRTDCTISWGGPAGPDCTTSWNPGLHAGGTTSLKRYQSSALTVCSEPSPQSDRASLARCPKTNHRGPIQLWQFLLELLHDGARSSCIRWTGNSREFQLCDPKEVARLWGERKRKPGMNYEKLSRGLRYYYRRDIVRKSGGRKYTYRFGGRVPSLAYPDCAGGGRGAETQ
# In short: as §1
# [17] = target: T11, ELF3 (Homo sapiens, UniProt P78545 1-371); details: protein: recombinant; tags: N-terminal GST; dsDNA, one strand shown
# T11 sequence: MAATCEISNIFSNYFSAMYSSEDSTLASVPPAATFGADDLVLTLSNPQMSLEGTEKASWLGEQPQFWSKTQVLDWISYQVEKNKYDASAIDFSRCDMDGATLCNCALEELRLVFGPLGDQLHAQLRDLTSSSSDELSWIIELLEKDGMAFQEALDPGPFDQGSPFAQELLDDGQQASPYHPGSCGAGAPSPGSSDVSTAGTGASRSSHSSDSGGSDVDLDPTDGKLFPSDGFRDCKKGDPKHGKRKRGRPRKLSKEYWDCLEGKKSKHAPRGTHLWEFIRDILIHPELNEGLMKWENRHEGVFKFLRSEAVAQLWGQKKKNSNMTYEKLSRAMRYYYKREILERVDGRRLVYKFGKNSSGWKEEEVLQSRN
# In short: as §1
# [18] = target: CRX (Homo sapiens, UniProt O43186 1-299); details: protein: recombinant; tags: N-terminal GST; dsDNA, one strand shown
# In short: as §1
# [19] = target: ETV1 (Homo sapiens, UniProt P50549 1-477); details: protein: recombinant; tags: N-terminal GST; dsDNA, one strand shown
# In short: as §1
# Chain of ELF1 (P32519 whole entry): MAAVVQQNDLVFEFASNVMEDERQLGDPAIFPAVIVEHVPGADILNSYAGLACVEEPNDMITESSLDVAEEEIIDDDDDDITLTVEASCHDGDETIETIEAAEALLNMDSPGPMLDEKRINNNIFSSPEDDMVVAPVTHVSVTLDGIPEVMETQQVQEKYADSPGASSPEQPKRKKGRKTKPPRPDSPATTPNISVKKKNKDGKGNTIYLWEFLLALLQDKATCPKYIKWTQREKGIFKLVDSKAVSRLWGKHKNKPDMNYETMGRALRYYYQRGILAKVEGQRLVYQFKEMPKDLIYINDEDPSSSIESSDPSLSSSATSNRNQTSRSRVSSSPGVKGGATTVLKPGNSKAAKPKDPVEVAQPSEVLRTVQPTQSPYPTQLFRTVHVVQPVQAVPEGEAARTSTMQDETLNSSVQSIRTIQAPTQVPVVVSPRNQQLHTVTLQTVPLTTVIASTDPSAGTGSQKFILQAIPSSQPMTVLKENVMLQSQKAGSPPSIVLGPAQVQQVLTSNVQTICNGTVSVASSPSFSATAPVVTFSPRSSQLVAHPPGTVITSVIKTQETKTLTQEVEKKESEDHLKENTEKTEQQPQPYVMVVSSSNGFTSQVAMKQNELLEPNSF
# Chain of ELF4 (Q99607 whole entry): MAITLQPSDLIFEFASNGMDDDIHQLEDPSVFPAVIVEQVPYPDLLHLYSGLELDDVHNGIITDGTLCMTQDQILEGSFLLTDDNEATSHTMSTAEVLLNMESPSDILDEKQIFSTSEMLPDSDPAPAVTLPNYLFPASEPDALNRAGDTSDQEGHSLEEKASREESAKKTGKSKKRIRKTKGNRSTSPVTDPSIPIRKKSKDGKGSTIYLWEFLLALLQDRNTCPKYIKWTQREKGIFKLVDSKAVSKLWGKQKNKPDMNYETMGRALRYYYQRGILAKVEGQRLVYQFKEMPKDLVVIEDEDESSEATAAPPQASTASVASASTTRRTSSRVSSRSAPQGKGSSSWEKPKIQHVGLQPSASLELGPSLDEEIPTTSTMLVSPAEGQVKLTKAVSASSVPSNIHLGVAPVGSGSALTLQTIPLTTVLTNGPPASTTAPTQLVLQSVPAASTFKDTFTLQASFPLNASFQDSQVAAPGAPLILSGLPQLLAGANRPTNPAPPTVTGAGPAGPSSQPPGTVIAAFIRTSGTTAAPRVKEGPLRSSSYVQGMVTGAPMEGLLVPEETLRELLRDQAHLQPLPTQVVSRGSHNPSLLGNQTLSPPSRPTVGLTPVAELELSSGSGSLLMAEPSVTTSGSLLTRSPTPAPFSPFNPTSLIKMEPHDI
# Chain of ETV5 (P41161 whole entry): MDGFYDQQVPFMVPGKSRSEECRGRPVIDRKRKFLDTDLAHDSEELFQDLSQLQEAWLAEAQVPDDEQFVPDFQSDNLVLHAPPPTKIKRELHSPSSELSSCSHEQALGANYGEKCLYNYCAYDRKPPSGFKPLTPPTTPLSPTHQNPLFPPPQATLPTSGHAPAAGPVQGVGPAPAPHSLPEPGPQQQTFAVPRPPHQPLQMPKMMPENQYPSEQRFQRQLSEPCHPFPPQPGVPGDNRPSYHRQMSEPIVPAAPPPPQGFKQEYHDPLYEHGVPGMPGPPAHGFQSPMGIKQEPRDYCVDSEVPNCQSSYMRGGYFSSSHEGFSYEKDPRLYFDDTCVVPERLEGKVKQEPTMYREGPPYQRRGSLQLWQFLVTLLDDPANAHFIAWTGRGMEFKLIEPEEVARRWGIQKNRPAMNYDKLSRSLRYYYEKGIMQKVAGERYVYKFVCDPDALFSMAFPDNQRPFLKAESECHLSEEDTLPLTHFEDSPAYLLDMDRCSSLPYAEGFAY
# Chain of HSF1 (Q00613 whole entry): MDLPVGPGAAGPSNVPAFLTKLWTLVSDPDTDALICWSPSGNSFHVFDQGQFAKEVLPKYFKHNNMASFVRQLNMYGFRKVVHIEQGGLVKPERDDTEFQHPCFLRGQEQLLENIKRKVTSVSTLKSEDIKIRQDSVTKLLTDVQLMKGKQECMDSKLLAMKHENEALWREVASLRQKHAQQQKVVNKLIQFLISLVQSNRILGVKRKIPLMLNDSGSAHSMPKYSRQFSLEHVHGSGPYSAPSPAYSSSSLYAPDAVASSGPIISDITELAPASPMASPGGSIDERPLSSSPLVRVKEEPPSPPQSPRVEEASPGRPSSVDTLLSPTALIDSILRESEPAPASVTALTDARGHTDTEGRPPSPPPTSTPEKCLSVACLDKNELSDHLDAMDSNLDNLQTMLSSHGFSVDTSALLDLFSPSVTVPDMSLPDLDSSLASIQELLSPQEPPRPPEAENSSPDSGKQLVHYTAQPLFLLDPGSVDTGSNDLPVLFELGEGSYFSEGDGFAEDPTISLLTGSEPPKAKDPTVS
# Chain of ETV1 (P50549 whole entry): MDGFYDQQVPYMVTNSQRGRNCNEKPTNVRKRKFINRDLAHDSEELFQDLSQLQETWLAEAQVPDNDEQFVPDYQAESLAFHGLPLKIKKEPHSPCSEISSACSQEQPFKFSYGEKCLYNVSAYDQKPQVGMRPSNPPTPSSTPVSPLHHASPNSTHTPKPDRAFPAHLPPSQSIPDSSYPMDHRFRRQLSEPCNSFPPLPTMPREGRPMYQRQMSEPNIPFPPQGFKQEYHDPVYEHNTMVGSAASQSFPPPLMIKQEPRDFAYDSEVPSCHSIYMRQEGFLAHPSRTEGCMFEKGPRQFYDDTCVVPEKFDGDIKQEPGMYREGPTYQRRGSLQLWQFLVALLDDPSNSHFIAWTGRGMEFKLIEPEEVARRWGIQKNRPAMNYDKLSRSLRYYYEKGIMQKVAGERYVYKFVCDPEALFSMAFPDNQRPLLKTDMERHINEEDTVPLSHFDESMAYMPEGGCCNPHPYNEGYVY
# Chain of SPIB (Q01892 whole entry): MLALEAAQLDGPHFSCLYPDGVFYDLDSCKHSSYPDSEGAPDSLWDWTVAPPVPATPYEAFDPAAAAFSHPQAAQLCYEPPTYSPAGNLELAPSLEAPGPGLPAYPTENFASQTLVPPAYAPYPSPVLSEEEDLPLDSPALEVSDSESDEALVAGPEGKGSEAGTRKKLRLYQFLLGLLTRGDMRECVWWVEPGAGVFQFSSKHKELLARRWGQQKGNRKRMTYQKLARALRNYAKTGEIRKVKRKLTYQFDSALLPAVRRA
# Chain of CRX (O43186 whole entry): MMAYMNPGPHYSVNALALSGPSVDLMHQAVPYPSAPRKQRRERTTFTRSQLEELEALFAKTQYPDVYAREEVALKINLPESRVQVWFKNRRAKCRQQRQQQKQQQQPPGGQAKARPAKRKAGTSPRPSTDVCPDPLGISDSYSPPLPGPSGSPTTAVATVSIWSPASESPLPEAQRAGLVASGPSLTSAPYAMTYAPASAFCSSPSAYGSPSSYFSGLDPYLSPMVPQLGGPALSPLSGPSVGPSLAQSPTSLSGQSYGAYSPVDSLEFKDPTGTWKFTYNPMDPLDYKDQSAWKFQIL
sequence,measurement,setting,value
CACTTT,binding signal,[1],"1.25 fold enrichment (6-mer frequency, TF over GST control)"
same,binding signal,[2],"1.33 fold enrichment (6-mer frequency, TF over GST control)"
same,binding signal,[3],"1.21 fold enrichment (6-mer frequency, TF over GST control)"
same,binding signal,[4],"1.26 fold enrichment (6-mer frequency, TF over GST control)"
same,binding signal,[5],"1.35 fold enrichment (6-mer frequency, TF over GST control)"
same,binding signal,[6],"1.36 fold enrichment (6-mer frequency, TF over GST control)"
same,binding signal,[7],"1.39 fold enrichment (6-mer frequency, TF over GST control)"
same,binding signal,[8],"1.37 fold enrichment (6-mer frequency, TF over GST control)"
same,binding signal,[9],"1.29 fold enrichment (6-mer frequency, TF over GST control)"
same,binding signal,[10],"1.18 fold enrichment (6-mer frequency, TF over GST control)"
same,binding signal,[11],"1.38 fold enrichment (6-mer frequency, TF over GST control)"
same,binding signal,[12],"1.17 fold enrichment (6-mer frequency, TF over GST control)"
same,binding signal,[13],"1.29 fold enrichment (6-mer frequency, TF over GST control)"
same,binding signal,[14],"1.3 fold enrichment (6-mer frequency, TF over GST control)"
same,binding signal,[15],"1.34 fold enrichment (6-mer frequency, TF over GST control)"
same,binding signal,[16],"1.35 fold enrichment (6-mer frequency, TF over GST control)"
same,binding signal,[17],"1.28 fold enrichment (6-mer frequency, TF over GST control)"
same,binding signal,[18],"1.14 fold enrichment (6-mer frequency, TF over GST control)"
same,binding signal,[19],"1.3 fold enrichment (6-mer frequency, TF over GST control)"
